# Several values for one entry are separate records, joined by “and”; a condition that tells them apart may be missing. Equal values may be shown once. A number with no mark means an inactive call. Records with an inconclusive call do not appear. Where a call stands in place of a potency, no number is given. Activity calls are given as the source filed them. Unless noted, the call rests on the fitted dose curve.
# How the values were obtained:
# [1] = Nuclear factor erythroid 2-related factor 2/antioxidant responsive element (Nrf2/ARE) small molecule agonists: qHTS cell viability counter screen in human keratinocytes (AID 1919968; active means well fitted curve in the direction sought with a large enough effect in the repeat runs; an effect the other way counts as inactive or inconclusive; further: nearly all actives have a fitted effect of over 55% in size; further: potency means the concentration at half of the fitted maximal effect)
# Method in brief: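 Seed 1,500 KeratinoSens cells per well, then incubate 5 h at 37 C/5% CO2. Add compounds in DMSO and incubate 23 h. Add CellTiter-Fluor, wait 1 h and read fluorescence.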
# [2] = Nuclear factor erythroid 2-related factor 2/antioxidant responsive element (Nrf2/ARE) small molecule agonists: luciferase reporter gene qHTS assay in human keratinocytes (AID 1919969); further: nearly all actives have a fitted effect of over 35% in size
# [3] = biological target: Gonadotropin-releasing hormone receptor (Homo sapiens) (UniProt P30968); experiment: Human gonadotropin-releasing hormone receptor (GnRHR) small molecule agonists, calcium flux assay in GnRHR-HEK293 cells (AID 1920063); further: nearly all actives have a fitted effect of over 35% in size
# Gonadotropin-releasing hormone receptor (Homo sapiens), sequence (P30968 whole entry, looked up): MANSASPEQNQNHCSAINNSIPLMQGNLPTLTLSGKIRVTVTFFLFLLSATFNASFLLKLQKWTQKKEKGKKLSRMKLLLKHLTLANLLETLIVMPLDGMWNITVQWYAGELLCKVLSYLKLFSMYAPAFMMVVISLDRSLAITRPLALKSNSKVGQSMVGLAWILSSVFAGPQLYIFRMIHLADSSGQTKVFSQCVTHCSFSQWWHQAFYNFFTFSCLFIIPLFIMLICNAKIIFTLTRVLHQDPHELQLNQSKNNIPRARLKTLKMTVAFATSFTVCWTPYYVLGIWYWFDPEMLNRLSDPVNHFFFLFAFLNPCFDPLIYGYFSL
# Method in brief: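 Cells: HEK293 stably expressing human GnRHR. Steps: overnight (18 h) culture, 1 h calcium dye loading at 37 C, compound addition, kinetic fluorescence read at 480/540 nm. Each compound tested at 15 concentrations in triplicate.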
# [4] = biological target: KiSS-1 receptor (Homo sapiens) (UniProt Q969F8); experiment: Human kisspeptin (KISS1R) small molecule agonists, calcium flux assay in KISS1R-HEK293 cells (AID 1920064; active means well fitted curve in the direction sought with a large enough effect in the repeat runs; an effect the other way counts as inactive or inconclusive)
# KiSS-1 receptor (Homo sapiens), sequence (Q969F8 whole entry, looked up): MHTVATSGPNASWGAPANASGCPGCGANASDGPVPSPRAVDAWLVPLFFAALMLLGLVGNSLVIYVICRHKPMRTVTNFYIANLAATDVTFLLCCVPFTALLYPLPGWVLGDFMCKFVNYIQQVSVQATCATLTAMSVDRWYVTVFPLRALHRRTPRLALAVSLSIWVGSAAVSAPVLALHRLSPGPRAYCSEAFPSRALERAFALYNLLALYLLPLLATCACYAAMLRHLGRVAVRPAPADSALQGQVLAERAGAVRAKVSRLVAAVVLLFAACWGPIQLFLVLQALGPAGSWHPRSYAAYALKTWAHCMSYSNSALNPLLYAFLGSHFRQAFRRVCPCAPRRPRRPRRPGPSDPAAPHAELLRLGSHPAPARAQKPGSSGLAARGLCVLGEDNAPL
# Method in brief: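 Cells plated and incubated 18 h; dye added, 1 h at 37 C; compounds in DMSO pinned in; signal read at 480/540 nm every second for 3 min. Each compound tested at 15 concentrations in triplicate.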
# [5] = p53 small molecule agonists, cell-based qHTS assay with human liver microsomes: qHTS cell viability counter screen (AID 1963579); further: nearly all actives have a fitted effect of over 45% in size
# Method in brief: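 Seed p53RE-bla cells at 4,000 per well; incubate 5 h at 37 C; add compound, human liver microsomes and NADPH; incubate 16 h at 37 C; add CellTiter-Glo; after 30 min at room temperature, read luminescence.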
# [6] = p53 small molecule agonists, cell-based qHTS assay with rat liver microsomes: qHTS cell viability counter screen (AID 1963580); further: nearly all actives have a fitted effect of over 45% in size
# Method in brief: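 HCT-116 p53RE-bla, 4,000 cells/well, 5 h pre-incubation; cpd + rat liver microsomes 0.5 mg/mL + NADPH 0.5 mg/mL (final); 16 h, 37 C; CellTiter-Glo, 30 min RT; luminescence.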
# [7] = cAMP Responsive Elements (CRE) small molecule agonists, cell-based qHTS assay (AID 1963590)
# Method in brief: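 Agonist mode qHTS in CRE-bla HEK 293T cells: compounds dosed from DMSO for 3 h at 37 C/5% CO2, followed by LiveBLAzer B/G FRET substrate for 2 h at room temperature.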
# [8] = cAMP Responsive Elements (CRE) small molecule antagonists, cell-based qHTS assay (AID 1963591; active means well fitted inhibition curve with a large enough effect in the signal ratio in the repeat runs, not every such curve was filed as active; the % refers to the signal ratio)
# Method in brief: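 Antagonist mode: test compounds are co-incubated with the adenylyl cyclase activator NKH477 (0.25 uM final) on CRE-bla HEK293T cells for 3 h at 37 °C, followed by LiveBLAzer substrate loading.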
# [9] = biological target: Beta-2 adrenergic receptor (Homo sapiens) (UniProt P07550); experiment: Adrenergic beta2 receptor (ADRB2) small molecule antagonists, cell-based qHTS assay (AID 1963592); further: series mostly up to about 92 µM; nearly all actives have a fitted effect of over 50% in size
# Beta-2 adrenergic receptor (Homo sapiens), sequence (P07550 whole entry, looked up): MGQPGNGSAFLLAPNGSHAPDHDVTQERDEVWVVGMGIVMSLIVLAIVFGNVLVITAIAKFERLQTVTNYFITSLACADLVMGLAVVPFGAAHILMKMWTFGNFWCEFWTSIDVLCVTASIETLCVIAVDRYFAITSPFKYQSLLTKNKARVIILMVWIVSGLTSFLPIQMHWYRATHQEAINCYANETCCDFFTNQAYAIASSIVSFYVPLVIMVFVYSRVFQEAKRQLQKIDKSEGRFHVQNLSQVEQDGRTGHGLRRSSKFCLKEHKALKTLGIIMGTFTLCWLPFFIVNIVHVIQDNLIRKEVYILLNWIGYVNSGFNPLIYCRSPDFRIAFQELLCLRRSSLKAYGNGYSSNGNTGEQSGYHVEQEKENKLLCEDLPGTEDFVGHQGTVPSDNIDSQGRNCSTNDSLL
# Method in brief: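 Cells (CHO, stable ADRB2 overexpression) incubated 18-20hr at 37C; compounds added from DMSO; agonist mix (1nM isoproterenol, 100uM IBMX, 25uM Ro-20-1724) added; 0.5hr RT; d2-cAMP and anti-cAMP-cryptate added; 1hr RT; 665/615 nm read.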
# [10] = biological target: D(2) dopamine receptor (Homo sapiens) (UniProt P14416); experiment: Dopamine D2 receptor (DRD2) small molecule agonists, cell-based qHTS assay (AID 1963594); further: nearly all actives have a fitted effect of over 35% in size
# D(2) dopamine receptor (Homo sapiens), sequence (P14416 whole entry, looked up): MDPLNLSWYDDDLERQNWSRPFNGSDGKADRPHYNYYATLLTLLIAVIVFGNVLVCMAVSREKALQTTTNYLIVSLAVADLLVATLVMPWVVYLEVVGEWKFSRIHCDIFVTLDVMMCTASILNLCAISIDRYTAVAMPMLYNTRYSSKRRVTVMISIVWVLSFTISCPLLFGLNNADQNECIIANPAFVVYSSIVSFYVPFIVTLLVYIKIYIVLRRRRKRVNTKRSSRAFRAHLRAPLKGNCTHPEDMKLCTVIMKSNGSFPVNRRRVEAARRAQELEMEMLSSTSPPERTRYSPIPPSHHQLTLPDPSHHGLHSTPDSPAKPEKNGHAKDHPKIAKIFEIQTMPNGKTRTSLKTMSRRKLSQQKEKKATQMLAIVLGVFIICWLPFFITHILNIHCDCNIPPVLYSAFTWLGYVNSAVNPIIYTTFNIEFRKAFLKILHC
# Method in brief: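 cAMP accumulation in DRD2-HEK293 cells measured by HTRF after 1 h detection; compounds added 10 min before NKH477 (200nM […]) forskolin-analogue stimulation, 30 min at room temperature, with Ro20-1724 present at 0.1 mM final.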
# [11] = biological target: D(2) dopamine receptor (Homo sapiens) (UniProt P14416); experiment: Dopamine D2 receptor (DRD2) small molecule antagonists, cell-based qHTS assay (AID 1963595; active means well fitted inhibition curve with a large enough effect in the signal ratio in the repeat runs, with a control signal flat; the % refers to the signal ratio; further: potency means the concentration at half of the fitted maximal effect)
# Method in brief: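 HTRF cAMP read-out at 665 and 620 nm emission (340 nm excitation). Antagonist mode: compounds were tested against 12 nM quinpirole in DRD2-HEK293 cells, with 200 nM NKH477 raising cAMP and 0.1 mM Ro20-1724 blocking its breakdown.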
# [12] = p53 small molecule agonists, cell-based qHTS assay with human liver microsomes (AID 1963577)
# Method in brief: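 Cells carrying a p53-responsive bla reporter were rested 5 h (37 C, 5% CO2) before compound transfer. Human liver microsomes plus NADPH, 0.5 mg/mL final apiece, supplied metabolism during the 16 h 37 C exposure.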
# [13] = p53 small molecule agonists, cell-based qHTS assay with rat liver microsomes (AID 1963578)
# Method in brief: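 Fluorescence from a beta-lactamase reporter under a p53 response element was measured after cells had been incubated 16 h at 37 C with test compound and rat liver microsomes plus NADPH (0.5 mg/mL final each).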
# [14] = p53 small molecule agonists, cell-based qHTS assay: qHTS cell viability counter screen (AID 1963581); further: nearly all actives have a fitted effect of over 45% in size
# Method in brief: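 Cells: HCT-116 with p53 response element-driven beta-lactamase. Treatment: 16 h, 37 C, compounds in DMSO. Read: CellTiter-Glo luminescence after 30 min RT.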
# [15] = p53 small molecule agonists, cell-based qHTS assay (AID 1963582; active means well fitted activation curve with a large enough effect in the signal ratio in the repeat runs, not every such curve was filed as active; the % refers to the signal ratio)
# Method in brief: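 Quantitative HTS in p53RE-bla cells: after a 5 h settling period, compounds delivered in DMSO were left on cells for 16 h at 37 C, and reporter induction was measured as fluorescence following 2 h substrate loading.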
# [16] = biological target: 5-hydroxytryptamine receptor 2A (Homo sapiens) (UniProt P28223); experiment: 5-hydroxytryptamine receptor 2A (HTR2A) small molecule antagonists, cell-based qHTS assay (AID 1963586); further: nearly all actives have a fitted effect of over 45% in size
# 5-hydroxytryptamine receptor 2A (Homo sapiens), sequence (P28223 whole entry, looked up): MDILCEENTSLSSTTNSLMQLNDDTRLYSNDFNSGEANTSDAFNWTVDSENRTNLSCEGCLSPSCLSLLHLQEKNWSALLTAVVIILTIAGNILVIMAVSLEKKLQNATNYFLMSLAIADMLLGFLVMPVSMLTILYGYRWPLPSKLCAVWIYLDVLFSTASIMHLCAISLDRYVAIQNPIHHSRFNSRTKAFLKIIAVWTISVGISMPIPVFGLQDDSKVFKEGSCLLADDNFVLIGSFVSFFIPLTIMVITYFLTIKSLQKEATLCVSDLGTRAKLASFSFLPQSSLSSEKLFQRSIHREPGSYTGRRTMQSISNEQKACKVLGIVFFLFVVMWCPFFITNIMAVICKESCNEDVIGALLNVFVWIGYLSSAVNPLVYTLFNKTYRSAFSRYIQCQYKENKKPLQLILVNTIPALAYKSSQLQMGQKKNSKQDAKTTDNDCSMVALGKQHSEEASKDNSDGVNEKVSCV
# Method in brief: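 Antagonist-mode intracellular calcium assay: DOI (4 nM) added after 5 min compound pre-incubation at room temperature to dye-loaded HTR2A-CHO cells. Fluorescence followed for 3 min, sampled every second.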
# [17] = biological target: 5-hydroxytryptamine receptor 2A (Homo sapiens) (UniProt P28223); experiment: 5-hydroxytryptamine receptor 2A (HTR2A) small molecule agonists, cell-based qHTS assay (AID 1963587); further: nearly all actives have a fitted effect of over 30% in size
# Method in brief: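 Kinetic calcium-flux fluorescence (2 min, 1 sec intervals) after compound addition in agonist mode. HTR2A-CHO cells were cultured 18 h, then dye-loaded 1 h at 37 C.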
# [18] = biological target: Muscarinic acetylcholine receptor M1 (Homo sapiens) (UniProt P11229); experiment: Cholinergic receptor muscarinic 1 (CHRM1) small molecule antagonists, cell-based qHTS assay (AID 1963588); further: nearly all actives have a fitted effect of over 40% in size
# Muscarinic acetylcholine receptor M1 (Homo sapiens), sequence (P11229 whole entry, looked up): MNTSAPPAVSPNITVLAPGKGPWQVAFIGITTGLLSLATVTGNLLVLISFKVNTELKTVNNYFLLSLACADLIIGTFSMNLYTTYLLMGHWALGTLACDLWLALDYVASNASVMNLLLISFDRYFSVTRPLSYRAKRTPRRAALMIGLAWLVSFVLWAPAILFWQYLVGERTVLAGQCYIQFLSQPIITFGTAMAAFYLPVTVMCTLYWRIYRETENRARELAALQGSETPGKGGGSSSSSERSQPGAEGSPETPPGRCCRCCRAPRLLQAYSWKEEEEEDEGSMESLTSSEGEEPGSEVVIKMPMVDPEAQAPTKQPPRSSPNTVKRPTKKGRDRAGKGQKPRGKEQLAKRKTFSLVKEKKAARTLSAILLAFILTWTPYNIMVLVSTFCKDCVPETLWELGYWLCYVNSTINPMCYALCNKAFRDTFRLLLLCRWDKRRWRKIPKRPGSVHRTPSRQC
# Method in brief: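 CHRM1-CHO calcium-flux assay, antagonist mode. Cells were seeded 18 h, dye-loaded 1 h at 37 C and given compound for 5 min at RT, then acetylcholine was added at 50nM. FDSS fluorescence was read 3 min; 15 concentrations, three runs.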
# [19] = biological target: Muscarinic acetylcholine receptor M1 (Homo sapiens) (UniProt P11229); experiment: Cholinergic receptor muscarinic 1 (CHRM1) small molecule agonists, cell-based qHTS assay (AID 1963589); further: nearly all actives have a fitted effect of over 35% in size
# Method in brief: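 Agonist-mode qHTS in CHO cells stably carrying human muscarinic M1. Intracellular calcium is tracked by fluorescence every second after compound transfer; each compound runs at 15 concentrations in three independent runs.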
# [20] = biological target: Beta-2 adrenergic receptor (Homo sapiens) (UniProt P07550); experiment: Adrenergic beta2 receptor (ADRB2) small molecule agonists, cell-based qHTS assay (AID 1963593);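 further: CHO cells stably overexpressing human ADRB2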
# Method in brief: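 CHO cells stably over-expressing ADRB2 were plated overnight at 37C, then dosed with compounds plus a stimulation mix containing 100uM IBMX and 25uM Ro-20-1724 for 0.5hr at room temperature. cAMP was measured by HTRF competition, 1hr.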
SMILES,Potency [1],Potency [2],Potency [3],Potency [4],Potency [5],Potency [6],Potency [7],Potency [8],Potency [9],Potency [10],Potency [11],Potency [12],Potency [13],Potency [14],Potency [15],Potency [16],Potency [17],Potency [18],Potency [19],Potency [20]
Clc1ccc2c(c1)C(N1CCNCC1)=Nc1ccccc1O2,61.1 µM (active),inactive,inactive,inactive,inactive,inactive,inactive,inactive,inactive,inactive,13.7 µM (active) and 8.41 µM (active),–,–,–,–,–,–,–,–,–
COc1ccc(C(=O)CC(=O)c2ccc(C(C)(C)C)cc2)cc1,inactive,inactive,inactive,inactive,inactive,inactive,inactive,inactive,inactive,inactive,inactive,inactive,inactive,inactive,inactive,inactive,inactive,inactive,inactive,inactive
CCC(CC)C(C)CCOC(C)=O (stereo unspecified),inactive,inactive,inactive,inactive,inactive,inactive,inactive,inactive,inactive,inactive,inactive,inactive,inactive,inactive,inactive,inactive,inactive,inactive,inactive,inactive
CCC(C)C(=O)OCCc1ccccc1 (stereo unspecified),inactive,inactive,inactive,inactive,inactive,inactive,inactive,inactive,inactive,inactive,inactive,inactive,inactive,inactive,inactive,inactive,inactive,inactive,inactive,inactive
CC(=O)CC(=O)Nc1ccccc1,inactive,inactive,inactive,inactive,–,inactive,inactive,inactive,inactive,–,inactive,–,–,inactive,–,–,inactive,inactive,inactive,–
c1ccc2cnccc2c1,inactive,inactive,inactive,inactive,inactive,inactive,inactive,inactive,inactive,inactive,inactive,inactive,inactive,–,inactive,inactive,inactive,inactive,inactive,–
O=C1CCC(=O)O1,inactive,inactive,inactive,inactive,inactive,inactive,inactive,–,inactive,inactive,inactive,inactive,inactive,inactive,–,inactive,inactive,inactive,inactive,–
O=C(O)c1cc(O)c(O)c(O)c1,inactive,inactive,inactive,inactive,inactive,inactive,inactive,inactive,inactive,–,inactive,inactive,inactive,inactive,inactive,inactive,–,inactive,–,inactive

# — PubChem BioAssay (Tox21)
